# In paper PMC7862700, “An all-to-all approach to the identification of sequence-specific readers for epigenetic DNA modifications on cytosine”:
# What was measured:
# Assay in all cases: DAPPL (digital affinity profiling via proximity ligation, sequencing); 10 mM Tris-HCl pH 7.5, 50 mM NaCl, 1 mM DTT, 4% glycerol, room temperature, 30 min; GST-TFs on glutathione beads, 16-mer random dsDNA library, 0.1% formaldehyde crosslink after washing; high values mean tight binding
# FEV = biological target: T1, FEV (Homo sapiens, UniProt Q99581 1-238); conditions: protein: recombinant; tags: N-terminal GST; dsDNA, one strand shown
# T1 sequence: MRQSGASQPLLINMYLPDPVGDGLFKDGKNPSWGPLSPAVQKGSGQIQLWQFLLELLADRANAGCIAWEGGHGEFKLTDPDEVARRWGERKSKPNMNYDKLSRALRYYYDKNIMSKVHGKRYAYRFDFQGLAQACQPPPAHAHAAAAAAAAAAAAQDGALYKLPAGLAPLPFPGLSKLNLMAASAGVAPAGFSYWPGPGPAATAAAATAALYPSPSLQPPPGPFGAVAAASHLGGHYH
# Outline: (§1)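 Human transcription factors carrying a GST fusion were produced in yeast, bound to glutathione beads, tagged with DNA barcodes and pooled together with a tag-only sample. Each pool was held with 200 nmole of a random double-stranded 16-mer DNA library in Tris/NaCl/DTT/glycerol buffer for 30 min at room temperature, then washed, crosslinked in 0.1% formaldehyde, proximity-ligated with BsaI/T4 ligase (1 h, 37 °C), PCR-amplified and sequenced on an Illumina NextSeq500. Binding signal is the read frequency of each hexamer for a given factor divided by its frequency in the tag-only sample.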
# ETV5 = ETV5 (Homo sapiens, UniProt P41161 1-510); conditions: protein: recombinant; tags: N-terminal GST; dsDNA, one strand shown
# Outline: as §1
# HSF1 = HSF1 (Homo sapiens, UniProt Q00613 1-529); conditions: protein: recombinant; tags: N-terminal GST; chain copies: 3; dsDNA, one strand shown
# Outline: as §1
# SPIC = biological target: T2, SPIC (Homo sapiens, UniProt Q8N5J4 1-248); conditions: protein: recombinant; tags: N-terminal GST; dsDNA, one strand shown
# T2 sequence: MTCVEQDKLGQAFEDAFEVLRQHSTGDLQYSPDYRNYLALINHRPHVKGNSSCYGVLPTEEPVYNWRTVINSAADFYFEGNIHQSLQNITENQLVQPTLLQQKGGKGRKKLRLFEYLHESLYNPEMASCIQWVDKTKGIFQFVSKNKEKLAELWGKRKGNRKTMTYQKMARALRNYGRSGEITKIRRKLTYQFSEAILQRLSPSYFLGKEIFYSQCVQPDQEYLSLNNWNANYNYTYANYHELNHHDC
# Outline: as §1
# ELF4 = ELF4 (Homo sapiens, UniProt Q99607 1-663); conditions: protein: recombinant; tags: N-terminal GST; dsDNA, one strand shown
# Outline: as §1
# ELK4 = biological target: T3, ELK4 (Homo sapiens, UniProt P28324-2 1-405); conditions: protein: recombinant; tags: N-terminal GST; dsDNA, one strand shown
# T3 sequence: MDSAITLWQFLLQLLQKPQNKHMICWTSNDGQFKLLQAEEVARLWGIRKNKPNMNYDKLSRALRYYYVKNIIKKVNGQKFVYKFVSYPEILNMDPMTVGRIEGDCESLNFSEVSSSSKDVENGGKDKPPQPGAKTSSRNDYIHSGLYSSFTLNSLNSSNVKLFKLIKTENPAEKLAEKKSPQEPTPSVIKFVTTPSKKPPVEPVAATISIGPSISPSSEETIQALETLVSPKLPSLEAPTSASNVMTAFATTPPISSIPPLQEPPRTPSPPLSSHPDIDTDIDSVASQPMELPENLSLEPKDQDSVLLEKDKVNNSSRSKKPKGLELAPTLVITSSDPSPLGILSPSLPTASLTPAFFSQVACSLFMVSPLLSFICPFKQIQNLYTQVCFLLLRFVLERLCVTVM
# Outline: as §1
# ETV2 = biological target: T4, ETV2 (Homo sapiens, UniProt O00321 1-342); conditions: protein: recombinant; tags: N-terminal GST; dsDNA, one strand shown
# T4 sequence: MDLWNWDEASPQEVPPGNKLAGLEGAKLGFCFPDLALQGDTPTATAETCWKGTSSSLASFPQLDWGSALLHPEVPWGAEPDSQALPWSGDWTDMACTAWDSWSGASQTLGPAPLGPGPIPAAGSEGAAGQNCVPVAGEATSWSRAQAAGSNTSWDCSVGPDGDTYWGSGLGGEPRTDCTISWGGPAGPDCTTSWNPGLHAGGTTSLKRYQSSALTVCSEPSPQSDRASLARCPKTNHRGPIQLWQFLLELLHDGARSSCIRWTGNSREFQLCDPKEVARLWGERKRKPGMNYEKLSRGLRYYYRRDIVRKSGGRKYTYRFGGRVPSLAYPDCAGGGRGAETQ
# Outline: as §1
# ELF3 = biological target: T5, ELF3 (Homo sapiens, UniProt P78545 1-371); conditions: protein: recombinant; tags: N-terminal GST; dsDNA, one strand shown
# T5 sequence: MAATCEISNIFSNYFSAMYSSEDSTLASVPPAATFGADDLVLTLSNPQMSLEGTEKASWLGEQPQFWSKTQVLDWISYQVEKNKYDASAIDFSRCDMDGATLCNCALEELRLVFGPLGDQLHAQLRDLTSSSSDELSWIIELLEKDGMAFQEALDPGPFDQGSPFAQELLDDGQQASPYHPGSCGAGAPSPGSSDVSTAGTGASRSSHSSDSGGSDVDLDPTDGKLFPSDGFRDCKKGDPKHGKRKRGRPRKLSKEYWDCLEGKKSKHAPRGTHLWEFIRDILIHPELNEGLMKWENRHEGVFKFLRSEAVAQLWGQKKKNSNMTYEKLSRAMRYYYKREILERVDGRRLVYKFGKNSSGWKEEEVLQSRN
# Outline: as §1
# CRX = CRX (Homo sapiens, UniProt O43186 1-299); conditions: protein: recombinant; tags: N-terminal GST; dsDNA, one strand shown
# Outline: as §1
# ETV1 = ETV1 (Homo sapiens, UniProt P50549 1-477); conditions: protein: recombinant; tags: N-terminal GST; dsDNA, one strand shown
# Outline: as §1
# ERF = biological target: T6, ERF (Homo sapiens, UniProt P50548 1-548); conditions: protein: recombinant; tags: N-terminal GST; dsDNA, one strand shown
# T6 sequence: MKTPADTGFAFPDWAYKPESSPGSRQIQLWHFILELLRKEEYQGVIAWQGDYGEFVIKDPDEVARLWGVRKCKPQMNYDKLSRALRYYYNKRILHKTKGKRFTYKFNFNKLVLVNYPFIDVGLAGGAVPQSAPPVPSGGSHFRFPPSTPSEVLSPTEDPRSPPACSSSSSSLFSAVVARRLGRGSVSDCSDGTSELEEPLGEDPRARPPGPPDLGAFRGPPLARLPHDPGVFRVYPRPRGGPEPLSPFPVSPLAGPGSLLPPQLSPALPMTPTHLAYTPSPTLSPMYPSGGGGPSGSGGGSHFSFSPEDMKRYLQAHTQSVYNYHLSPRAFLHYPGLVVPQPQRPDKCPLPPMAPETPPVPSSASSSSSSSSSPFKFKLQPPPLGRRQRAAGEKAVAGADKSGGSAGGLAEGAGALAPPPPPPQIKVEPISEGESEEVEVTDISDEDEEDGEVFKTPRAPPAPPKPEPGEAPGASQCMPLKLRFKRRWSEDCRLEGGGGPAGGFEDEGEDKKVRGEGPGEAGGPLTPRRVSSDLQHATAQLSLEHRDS
# Outline: as §1
# ETV3L = biological target: T7, ETV3L (Homo sapiens, UniProt Q6ZN32 1-361); conditions: protein: recombinant; tags: N-terminal GST; dsDNA, one strand shown
# T7 sequence: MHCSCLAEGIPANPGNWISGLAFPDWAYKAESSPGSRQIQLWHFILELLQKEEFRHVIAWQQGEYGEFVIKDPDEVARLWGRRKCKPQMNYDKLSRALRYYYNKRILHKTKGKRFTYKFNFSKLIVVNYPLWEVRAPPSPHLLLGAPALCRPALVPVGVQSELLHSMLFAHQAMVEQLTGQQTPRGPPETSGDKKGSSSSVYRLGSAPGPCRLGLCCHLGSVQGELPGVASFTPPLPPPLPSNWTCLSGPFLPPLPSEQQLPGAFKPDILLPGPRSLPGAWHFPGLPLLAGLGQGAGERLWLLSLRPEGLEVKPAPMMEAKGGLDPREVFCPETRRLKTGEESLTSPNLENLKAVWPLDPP
# Outline: as §1
# ETS2 = biological target: T8, ETS2 (Homo sapiens, UniProt P15036 1-469); conditions: protein: recombinant; tags: N-terminal GST; dsDNA, one strand shown
# T8 sequence: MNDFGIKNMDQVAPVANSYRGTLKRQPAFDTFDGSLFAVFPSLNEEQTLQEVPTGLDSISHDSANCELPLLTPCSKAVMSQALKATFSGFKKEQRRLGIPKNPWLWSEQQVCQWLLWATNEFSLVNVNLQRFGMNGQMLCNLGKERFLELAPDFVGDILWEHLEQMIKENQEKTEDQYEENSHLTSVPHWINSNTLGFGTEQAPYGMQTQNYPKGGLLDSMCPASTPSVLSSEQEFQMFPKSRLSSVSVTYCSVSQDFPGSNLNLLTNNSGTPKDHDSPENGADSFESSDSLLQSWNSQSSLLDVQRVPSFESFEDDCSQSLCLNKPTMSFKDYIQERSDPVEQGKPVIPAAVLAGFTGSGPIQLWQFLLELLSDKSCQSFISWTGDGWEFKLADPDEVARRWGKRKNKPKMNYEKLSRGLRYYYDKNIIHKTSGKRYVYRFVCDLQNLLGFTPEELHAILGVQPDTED
# Outline: as §1
# SPDEF = biological target: T9, SPDEF (Homo sapiens, UniProt O95238 1-335); conditions: protein: recombinant; tags: N-terminal GST; dsDNA, one strand shown
# T9 sequence: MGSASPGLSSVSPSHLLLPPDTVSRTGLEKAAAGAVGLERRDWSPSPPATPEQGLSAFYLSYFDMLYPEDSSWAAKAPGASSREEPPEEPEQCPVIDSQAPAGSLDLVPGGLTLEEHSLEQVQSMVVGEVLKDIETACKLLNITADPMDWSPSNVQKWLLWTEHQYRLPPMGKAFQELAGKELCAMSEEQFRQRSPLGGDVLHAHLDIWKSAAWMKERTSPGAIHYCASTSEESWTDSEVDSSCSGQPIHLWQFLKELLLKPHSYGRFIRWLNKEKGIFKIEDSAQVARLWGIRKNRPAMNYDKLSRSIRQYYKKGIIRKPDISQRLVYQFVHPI
# Outline: as §1
# ETV7 = biological target: T10, ETV7 (Homo sapiens, UniProt Q9Y603 1-341); conditions: protein: recombinant; tags: N-terminal GST; dsDNA, one strand shown
# T10 sequence: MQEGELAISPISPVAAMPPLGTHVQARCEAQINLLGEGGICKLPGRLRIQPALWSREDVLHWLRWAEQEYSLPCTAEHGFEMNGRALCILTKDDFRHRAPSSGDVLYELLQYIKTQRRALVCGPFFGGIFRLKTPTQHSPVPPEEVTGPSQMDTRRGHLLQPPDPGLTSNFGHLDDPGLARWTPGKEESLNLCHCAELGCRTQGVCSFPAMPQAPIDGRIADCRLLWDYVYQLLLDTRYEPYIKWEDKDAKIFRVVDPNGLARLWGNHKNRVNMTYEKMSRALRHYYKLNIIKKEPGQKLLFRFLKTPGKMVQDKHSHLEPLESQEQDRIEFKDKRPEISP
# Outline: as §1
# ELF5 = biological target: T11, ELF5 (Homo sapiens, UniProt Q9UKW6-2 1-255); conditions: protein: recombinant; tags: N-terminal GST; dsDNA, one strand shown
# T11 sequence: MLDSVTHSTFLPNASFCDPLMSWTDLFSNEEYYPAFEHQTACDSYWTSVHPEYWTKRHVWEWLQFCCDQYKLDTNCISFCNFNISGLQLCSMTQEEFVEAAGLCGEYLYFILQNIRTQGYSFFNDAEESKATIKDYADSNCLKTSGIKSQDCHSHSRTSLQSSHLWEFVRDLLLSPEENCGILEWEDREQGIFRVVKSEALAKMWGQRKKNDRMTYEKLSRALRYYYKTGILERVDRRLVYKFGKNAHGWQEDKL
# Outline: as §1
# ETV3 = biological target: T12, ETV3 (Homo sapiens, UniProt P41162-2 1-143); conditions: protein: recombinant; tags: N-terminal GST; dsDNA, one strand shown
# T12 sequence: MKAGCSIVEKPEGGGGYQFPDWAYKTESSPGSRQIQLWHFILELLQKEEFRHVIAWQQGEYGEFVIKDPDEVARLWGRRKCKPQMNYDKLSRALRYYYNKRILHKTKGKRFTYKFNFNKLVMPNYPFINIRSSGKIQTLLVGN
# Outline: as §1
# ETV6 = ETV6 (Homo sapiens, UniProt P41212 1-452); conditions: protein: recombinant; tags: N-terminal GST; dsDNA, one strand shown
# Outline: as §1
# Chain of ETV5 (P41161 whole entry): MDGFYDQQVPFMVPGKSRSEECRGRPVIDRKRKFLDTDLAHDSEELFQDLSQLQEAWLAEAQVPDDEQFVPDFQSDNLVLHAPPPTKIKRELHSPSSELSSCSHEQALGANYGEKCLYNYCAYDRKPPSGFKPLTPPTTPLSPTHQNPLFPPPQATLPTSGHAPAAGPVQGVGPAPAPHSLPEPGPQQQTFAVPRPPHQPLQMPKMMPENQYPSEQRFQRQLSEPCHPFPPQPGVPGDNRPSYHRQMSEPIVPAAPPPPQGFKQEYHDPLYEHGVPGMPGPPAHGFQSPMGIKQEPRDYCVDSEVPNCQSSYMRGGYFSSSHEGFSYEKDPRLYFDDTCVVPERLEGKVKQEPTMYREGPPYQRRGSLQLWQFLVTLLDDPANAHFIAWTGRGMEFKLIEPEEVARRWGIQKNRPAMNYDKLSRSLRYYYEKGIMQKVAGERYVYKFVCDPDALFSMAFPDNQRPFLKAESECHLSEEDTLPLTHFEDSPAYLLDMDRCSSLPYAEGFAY
# Chain of ETV6 (P41212 whole entry): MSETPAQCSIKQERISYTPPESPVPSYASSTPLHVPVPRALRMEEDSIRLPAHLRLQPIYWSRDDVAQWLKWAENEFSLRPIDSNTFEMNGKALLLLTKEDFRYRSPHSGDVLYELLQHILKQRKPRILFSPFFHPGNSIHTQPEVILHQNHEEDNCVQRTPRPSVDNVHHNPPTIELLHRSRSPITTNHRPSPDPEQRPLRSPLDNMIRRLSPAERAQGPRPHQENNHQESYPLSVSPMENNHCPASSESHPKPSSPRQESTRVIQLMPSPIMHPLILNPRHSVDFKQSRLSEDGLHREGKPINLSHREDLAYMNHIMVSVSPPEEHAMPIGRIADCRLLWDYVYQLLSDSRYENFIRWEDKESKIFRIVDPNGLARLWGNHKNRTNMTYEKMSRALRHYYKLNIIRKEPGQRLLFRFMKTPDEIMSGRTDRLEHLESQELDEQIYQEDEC
# Chain of ETV1 (P50549 whole entry): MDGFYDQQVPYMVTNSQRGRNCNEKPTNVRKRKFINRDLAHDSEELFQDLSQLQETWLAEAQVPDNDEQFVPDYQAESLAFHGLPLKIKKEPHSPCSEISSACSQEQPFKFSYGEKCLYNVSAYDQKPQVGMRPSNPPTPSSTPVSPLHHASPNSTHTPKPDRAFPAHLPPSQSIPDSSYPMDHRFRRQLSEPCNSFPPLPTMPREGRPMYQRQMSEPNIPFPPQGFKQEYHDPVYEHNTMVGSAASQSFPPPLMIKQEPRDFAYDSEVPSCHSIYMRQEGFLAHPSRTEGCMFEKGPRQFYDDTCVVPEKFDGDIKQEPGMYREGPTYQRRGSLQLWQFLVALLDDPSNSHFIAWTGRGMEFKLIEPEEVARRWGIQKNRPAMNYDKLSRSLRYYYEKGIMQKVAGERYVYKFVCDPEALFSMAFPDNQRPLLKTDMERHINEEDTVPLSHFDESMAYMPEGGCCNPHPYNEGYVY
# Chain of CRX (O43186 whole entry): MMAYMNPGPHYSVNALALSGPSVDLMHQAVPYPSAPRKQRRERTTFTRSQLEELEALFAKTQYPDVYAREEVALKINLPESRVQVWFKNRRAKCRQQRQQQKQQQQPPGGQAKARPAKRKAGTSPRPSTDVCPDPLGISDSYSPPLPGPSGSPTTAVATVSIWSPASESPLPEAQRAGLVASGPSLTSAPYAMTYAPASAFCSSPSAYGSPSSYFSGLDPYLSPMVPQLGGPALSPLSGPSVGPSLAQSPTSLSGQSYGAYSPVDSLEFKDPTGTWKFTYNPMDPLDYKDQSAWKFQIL
# Chain of ELF4 (Q99607 whole entry): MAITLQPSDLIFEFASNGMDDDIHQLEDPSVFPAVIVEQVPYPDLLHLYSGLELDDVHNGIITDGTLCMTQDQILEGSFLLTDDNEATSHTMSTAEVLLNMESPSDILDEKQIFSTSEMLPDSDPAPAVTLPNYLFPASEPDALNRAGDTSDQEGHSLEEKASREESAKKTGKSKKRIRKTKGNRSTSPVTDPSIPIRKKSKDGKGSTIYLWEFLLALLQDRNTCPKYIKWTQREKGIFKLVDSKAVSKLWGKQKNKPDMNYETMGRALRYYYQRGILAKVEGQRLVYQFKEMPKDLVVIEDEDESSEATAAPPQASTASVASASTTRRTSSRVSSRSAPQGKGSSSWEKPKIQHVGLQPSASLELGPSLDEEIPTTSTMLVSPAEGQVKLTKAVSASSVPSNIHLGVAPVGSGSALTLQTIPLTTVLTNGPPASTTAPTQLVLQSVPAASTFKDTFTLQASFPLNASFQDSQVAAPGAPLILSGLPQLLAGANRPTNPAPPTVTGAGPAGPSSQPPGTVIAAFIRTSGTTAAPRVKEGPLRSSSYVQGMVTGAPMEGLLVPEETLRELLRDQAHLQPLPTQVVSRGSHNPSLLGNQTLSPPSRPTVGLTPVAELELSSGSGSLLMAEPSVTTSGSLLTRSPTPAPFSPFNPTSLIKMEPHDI
# Chain of HSF1 (Q00613 whole entry): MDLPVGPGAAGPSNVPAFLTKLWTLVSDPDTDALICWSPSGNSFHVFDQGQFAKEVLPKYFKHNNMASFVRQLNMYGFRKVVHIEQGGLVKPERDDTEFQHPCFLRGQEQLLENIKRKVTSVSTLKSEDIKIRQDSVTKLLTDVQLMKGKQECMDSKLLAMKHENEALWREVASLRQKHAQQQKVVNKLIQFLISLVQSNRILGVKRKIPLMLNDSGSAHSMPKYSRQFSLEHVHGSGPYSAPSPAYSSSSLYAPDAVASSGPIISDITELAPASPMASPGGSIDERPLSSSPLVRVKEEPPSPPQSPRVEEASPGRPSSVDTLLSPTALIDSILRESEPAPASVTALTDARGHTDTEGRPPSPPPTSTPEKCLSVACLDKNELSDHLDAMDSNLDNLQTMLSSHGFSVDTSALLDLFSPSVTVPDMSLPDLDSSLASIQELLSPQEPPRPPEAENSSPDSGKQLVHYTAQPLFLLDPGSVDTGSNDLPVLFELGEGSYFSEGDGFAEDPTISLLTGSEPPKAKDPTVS
sequence,measurement,setting,value
AGCAAT,binding signal,FEV,"1.08 fold enrichment (6-mer frequency, TF over GST control)"
same,binding signal,ETV5,"1.14 fold enrichment (6-mer frequency, TF over GST control)"
same,binding signal,HSF1,"1.1 fold enrichment (6-mer frequency, TF over GST control)"
same,binding signal,SPIC,"1.05 fold enrichment (6-mer frequency, TF over GST control)"
same,binding signal,ELF4,"1.2 fold enrichment (6-mer frequency, TF over GST control)"
same,binding signal,ELK4,"1.14 fold enrichment (6-mer frequency, TF over GST control)"
same,binding signal,ETV2,"1.14 fold enrichment (6-mer frequency, TF over GST control)"
same,binding signal,ELF3,"1.13 fold enrichment (6-mer frequency, TF over GST control)"
same,binding signal,CRX,"1.06 fold enrichment (6-mer frequency, TF over GST control)"
same,binding signal,ETV1,"1.09 fold enrichment (6-mer frequency, TF over GST control)"
same,binding signal,ERF,"1.1 fold enrichment (6-mer frequency, TF over GST control)"
same,binding signal,ETV3L,"1.03 fold enrichment (6-mer frequency, TF over GST control)"
same,binding signal,ETS2,"1.1 fold enrichment (6-mer frequency, TF over GST control)"
same,binding signal,SPDEF,"1.04 fold enrichment (6-mer frequency, TF over GST control)"
same,binding signal,ETV7,"1.25 fold enrichment (6-mer frequency, TF over GST control)"
same,binding signal,ELF5,"1.08 fold enrichment (6-mer frequency, TF over GST control)"
same,binding signal,ETV3,"1.18 fold enrichment (6-mer frequency, TF over GST control)"
same,binding signal,ETV6,"1.14 fold enrichment (6-mer frequency, TF over GST control)"
